A number with no mark means an inactive call.
Columns and labels:
Assay in all cases: log2 ratio of Biotin-Ahx-Ub-VS probe labelling (fragment/DMSO); higher = less target engagement (more negative = stronger competition), active = hit call of the paper (q ≤ 0.05, log2 ratio ≤ -1)
Conditions in all cases: compound concentration: 200 uM; treatment time: 3 h
OTUD6B = molecular target: T1, OTUD6B (UniProt Q8N6M0)
T1 sequence (whole entry): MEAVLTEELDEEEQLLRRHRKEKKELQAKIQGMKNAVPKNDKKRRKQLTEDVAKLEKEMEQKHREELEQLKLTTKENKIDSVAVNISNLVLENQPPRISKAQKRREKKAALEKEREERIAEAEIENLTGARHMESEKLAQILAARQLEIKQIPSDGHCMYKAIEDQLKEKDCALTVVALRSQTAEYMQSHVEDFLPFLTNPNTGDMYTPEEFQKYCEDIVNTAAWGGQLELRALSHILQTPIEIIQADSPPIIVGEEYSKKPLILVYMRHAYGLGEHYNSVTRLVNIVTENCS
Outline: (§1)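 Triplicate samples of HEK293T lysate, 495 µg each, received fragment at 200 µM or vehicle for 3 h, followed by Biotin-Ahx-Ub-VS (0.5 µM final) for 1 h. After NeutrAvidin enrichment of labelled DUBs and LysC/trypsin digestion, peptides were run by diaPASEF LC-MS/MS. The values are average log2 fragment/vehicle ratios from global-median-normalised Spectronaut label-free quantities, tested by unpaired t-test on proteins having ≥2 unique peptides.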

OTUD7B = molecular target: T2, OTUD7B (UniProt Q6GQQ9)
T2 sequence (whole entry): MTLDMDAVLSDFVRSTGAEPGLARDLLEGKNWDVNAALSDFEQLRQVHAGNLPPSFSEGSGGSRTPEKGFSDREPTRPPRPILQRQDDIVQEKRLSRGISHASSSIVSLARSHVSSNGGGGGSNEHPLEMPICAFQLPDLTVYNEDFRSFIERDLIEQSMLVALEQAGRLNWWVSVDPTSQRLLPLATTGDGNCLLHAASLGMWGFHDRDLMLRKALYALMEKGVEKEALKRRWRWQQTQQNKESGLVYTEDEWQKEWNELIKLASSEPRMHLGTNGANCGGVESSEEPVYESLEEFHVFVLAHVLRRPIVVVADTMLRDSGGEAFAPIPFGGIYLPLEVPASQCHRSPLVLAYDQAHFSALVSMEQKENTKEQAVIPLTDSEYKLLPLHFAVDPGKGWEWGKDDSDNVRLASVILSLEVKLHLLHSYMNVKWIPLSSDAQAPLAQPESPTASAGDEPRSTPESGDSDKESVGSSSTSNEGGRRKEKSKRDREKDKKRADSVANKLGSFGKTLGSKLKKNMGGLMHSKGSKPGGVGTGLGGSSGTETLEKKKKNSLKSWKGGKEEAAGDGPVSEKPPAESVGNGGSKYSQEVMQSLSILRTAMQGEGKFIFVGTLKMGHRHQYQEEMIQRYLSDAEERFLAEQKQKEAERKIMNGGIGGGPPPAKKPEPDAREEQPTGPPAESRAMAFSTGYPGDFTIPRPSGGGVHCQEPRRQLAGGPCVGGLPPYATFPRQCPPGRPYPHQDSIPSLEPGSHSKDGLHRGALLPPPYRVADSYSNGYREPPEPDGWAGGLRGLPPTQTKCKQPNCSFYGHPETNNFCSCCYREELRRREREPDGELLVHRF
Outline: as §1

PRPF8 = PRPF8 (UniProt Q6P2Q9)
Outline: as §1

PSMD7 = molecular target: T3, PSMD7 (UniProt P51665)
T3 sequence (whole entry): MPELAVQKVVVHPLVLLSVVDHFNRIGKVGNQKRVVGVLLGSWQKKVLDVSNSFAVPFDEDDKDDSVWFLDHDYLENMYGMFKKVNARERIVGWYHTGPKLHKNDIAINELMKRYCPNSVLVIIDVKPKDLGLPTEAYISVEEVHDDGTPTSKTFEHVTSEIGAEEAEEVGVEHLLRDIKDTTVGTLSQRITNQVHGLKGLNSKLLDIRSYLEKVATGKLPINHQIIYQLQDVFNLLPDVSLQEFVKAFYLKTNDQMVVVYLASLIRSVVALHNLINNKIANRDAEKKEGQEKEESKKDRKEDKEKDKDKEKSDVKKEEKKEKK
Outline: as §1

UCHL1 = UCHL1 (UniProt P09936)
Outline: as §1

UCHL3 = molecular target: T4, UCHL3 (UniProt P15374)
T4 sequence (whole entry): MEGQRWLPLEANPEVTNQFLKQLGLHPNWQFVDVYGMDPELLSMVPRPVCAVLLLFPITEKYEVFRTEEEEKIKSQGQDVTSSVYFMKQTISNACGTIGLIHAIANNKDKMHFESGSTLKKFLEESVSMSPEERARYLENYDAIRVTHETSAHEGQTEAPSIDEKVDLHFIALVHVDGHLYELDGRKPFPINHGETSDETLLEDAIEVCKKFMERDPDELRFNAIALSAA
Outline: as §1

UCHL5 = molecular target: T5, UCHL5 (UniProt Q9Y5K5)
T5 sequence (whole entry): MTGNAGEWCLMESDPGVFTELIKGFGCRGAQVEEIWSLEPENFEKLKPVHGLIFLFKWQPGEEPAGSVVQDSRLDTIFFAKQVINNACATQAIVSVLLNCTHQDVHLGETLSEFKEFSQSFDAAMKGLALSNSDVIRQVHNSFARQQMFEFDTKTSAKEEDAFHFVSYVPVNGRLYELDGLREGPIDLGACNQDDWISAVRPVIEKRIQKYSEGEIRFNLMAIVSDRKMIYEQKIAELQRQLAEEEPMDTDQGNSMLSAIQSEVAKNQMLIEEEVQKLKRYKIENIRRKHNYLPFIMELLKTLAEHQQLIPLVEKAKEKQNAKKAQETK
Outline: as §1

USP10 = USP10 (UniProt Q14694)
Outline: as §1

USP15 = molecular target: T6, USP15 (UniProt Q9Y4E8)
T6 sequence (whole entry): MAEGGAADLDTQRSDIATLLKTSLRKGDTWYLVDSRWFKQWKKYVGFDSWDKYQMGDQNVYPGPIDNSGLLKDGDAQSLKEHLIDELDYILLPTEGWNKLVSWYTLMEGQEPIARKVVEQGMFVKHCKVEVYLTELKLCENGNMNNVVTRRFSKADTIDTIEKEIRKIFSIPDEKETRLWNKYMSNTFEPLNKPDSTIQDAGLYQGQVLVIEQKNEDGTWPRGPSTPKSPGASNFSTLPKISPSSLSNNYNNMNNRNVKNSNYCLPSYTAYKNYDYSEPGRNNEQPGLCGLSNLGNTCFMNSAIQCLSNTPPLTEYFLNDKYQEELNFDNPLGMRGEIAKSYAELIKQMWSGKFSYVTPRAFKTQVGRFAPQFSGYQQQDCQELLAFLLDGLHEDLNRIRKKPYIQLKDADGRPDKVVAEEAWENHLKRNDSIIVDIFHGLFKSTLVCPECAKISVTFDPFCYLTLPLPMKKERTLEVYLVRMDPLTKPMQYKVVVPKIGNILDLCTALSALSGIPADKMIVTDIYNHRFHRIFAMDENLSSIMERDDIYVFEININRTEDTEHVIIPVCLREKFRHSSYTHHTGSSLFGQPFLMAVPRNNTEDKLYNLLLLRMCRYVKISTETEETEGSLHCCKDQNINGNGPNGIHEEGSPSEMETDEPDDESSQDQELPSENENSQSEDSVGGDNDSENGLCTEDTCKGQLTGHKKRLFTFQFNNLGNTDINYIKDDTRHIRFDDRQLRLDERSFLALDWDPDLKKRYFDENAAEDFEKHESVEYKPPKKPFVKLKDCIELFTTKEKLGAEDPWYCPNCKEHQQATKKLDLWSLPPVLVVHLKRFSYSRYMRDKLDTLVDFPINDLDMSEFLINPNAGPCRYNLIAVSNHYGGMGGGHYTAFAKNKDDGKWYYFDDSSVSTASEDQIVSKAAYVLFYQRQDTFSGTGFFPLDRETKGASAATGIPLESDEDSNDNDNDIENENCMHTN
Outline: as §1

USP16 = USP16 (UniProt Q9Y5T5)
Outline: as §1

USP16, sequence (Q9Y5T5 whole entry, looked up): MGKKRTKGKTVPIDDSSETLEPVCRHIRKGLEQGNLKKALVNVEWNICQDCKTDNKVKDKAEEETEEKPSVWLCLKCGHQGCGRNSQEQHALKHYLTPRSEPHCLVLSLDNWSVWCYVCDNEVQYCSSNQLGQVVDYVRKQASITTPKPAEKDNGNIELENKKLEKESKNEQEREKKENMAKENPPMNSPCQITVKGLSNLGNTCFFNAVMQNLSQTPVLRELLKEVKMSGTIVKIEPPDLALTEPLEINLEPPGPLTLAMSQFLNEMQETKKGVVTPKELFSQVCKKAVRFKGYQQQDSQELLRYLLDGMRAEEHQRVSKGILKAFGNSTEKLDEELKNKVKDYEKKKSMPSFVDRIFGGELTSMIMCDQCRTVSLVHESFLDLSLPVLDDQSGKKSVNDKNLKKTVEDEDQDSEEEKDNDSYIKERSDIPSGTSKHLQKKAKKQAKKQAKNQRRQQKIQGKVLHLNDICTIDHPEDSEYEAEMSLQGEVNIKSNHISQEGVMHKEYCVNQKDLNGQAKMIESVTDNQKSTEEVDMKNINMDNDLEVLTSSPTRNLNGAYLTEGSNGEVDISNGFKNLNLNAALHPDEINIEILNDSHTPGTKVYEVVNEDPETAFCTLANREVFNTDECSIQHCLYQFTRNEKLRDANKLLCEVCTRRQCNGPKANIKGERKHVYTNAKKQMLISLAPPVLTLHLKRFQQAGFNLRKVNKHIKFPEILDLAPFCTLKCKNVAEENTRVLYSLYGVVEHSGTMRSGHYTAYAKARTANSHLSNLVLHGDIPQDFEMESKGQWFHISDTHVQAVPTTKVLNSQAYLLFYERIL
USP10, sequence (Q14694 whole entry): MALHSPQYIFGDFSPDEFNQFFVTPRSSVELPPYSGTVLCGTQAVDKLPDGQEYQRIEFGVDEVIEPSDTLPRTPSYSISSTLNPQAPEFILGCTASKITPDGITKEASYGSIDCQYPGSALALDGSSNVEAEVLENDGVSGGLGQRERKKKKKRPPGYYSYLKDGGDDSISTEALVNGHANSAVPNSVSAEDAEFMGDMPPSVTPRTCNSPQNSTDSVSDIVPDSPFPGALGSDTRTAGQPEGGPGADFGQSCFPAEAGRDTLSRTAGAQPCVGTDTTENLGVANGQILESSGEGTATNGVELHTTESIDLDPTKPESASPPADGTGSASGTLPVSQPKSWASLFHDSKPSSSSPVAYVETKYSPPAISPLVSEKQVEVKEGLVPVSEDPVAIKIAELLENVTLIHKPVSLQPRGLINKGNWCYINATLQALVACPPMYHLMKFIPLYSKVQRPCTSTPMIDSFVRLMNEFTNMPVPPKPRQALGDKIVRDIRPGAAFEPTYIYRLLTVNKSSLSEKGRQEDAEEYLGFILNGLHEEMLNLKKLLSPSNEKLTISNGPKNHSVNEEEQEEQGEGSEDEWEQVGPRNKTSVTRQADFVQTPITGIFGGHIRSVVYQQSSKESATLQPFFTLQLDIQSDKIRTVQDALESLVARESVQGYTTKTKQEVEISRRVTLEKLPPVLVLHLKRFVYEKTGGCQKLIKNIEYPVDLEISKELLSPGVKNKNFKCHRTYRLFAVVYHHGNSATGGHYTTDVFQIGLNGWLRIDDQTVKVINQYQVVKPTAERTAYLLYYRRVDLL
UCHL1, sequence (P09936 whole entry, looked up): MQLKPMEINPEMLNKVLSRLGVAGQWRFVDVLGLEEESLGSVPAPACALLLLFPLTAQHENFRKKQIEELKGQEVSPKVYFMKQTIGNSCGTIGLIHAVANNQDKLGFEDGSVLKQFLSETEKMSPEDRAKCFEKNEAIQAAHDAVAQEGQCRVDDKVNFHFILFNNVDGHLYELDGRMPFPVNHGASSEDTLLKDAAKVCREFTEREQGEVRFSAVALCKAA

Q: Which results are given for `COCC[C@@H](NC(=O)CCl)c1ccccc1`?
A: log2 ratio of Biotin-Ahx-Ub-VS probe labelling (OTUD6B): 0.0947; log2 ratio of Biotin-Ahx-Ub-VS probe labelling (OTUD7B): -0.357; log2 ratio of Biotin-Ahx-Ub-VS probe labelling (PRPF8): -0.103; log2 ratio of Biotin-Ahx-Ub-VS probe labelling (PSMD7): -0.216; log2 ratio of Biotin-Ahx-Ub-VS probe labelling (UCHL1): -1.4 (active); log2 ratio of Biotin-Ahx-Ub-VS probe labelling (UCHL3): 0.334; log2 ratio of Biotin-Ahx-Ub-VS probe labelling (UCHL5): -0.0927; log2 ratio of Biotin-Ahx-Ub-VS probe labelling (USP10): 0.0397; log2 ratio of Biotin-Ahx-Ub-VS probe labelling (USP15): -0.00696; log2 ratio of Biotin-Ahx-Ub-VS probe labelling (USP16): -0.303

Source: the supplement of paper PMC11732987, “Enantioselective OTUD7B fragment discovery through chemoproteomics screening and high-throughput optimisation” (Communications Chemistry, 2025)
